Test results reported in PubChem BioAssay (NCI).
“And” between values parts separate entries of the source, which are not always exact repeats. Equal values may be shown once. Compounds without any hit were thinned out: in the full panel of roughly 83,000, 20% have a hit.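 96-well plates, one dose, 48 hours. Percent growth reported; active if below 10.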 The source made the active and inactive calls.

How the values were obtained:
Assay in all cases: NCI-60 one-dose screen, 48 h (100 = growth as untreated, 0 = no growth, -100 = all killed)
Details in all cases: 10 µM unless noted
HCT-15 colon = system: HCT-15 colon
HT29 colon = system: HT29 colon
SNB-75 CNS = system: SNB-75 CNS
SNB-19 CNS = system: SNB-19 CNS
U251 CNS = system: U251 CNS
PC-3 prostate = system: PC-3 prostate
SK-MEL-5 melanoma = system: SK-MEL-5 melanoma
UACC-62 melanoma = system: UACC-62 melanoma
LOX IMVI melanoma = system: LOX IMVI melanoma
SK-MEL-28 melanoma = system: SK-MEL-28 melanoma

SMILES	growth (HCT-15 colon)	growth (HT29 colon)	growth (SNB-75 CNS)	growth (SNB-19 CNS)	growth (U251 CNS)	growth (PC-3 prostate)	growth (SK-MEL-5 melanoma)	growth (UACC-62 melanoma)	growth (LOX IMVI melanoma)	growth (SK-MEL-28 melanoma)
Nc1ccc(/C=N/Nc2ccnc3c(N)cccc23)c2cccnc12	-49.7% (active)	-22.5% (active)	-99.7% (active)	21.8% (inactive)	-63.4% (active)	15.8% (inactive)	83.1% (inactive)	89.5% (inactive)	-90.9% (active)	105% (inactive)
O=C([C@H]1C[C@H]1c1ccc(S(F)(F)(F)(F)F)cc1)N1CCN(c2cc(Cl)ccc2C(F)(F)F)CC1	88.1% (inactive)	67.5% (inactive)	101% (inactive)	97.1% (inactive)	94.2% (inactive)	74.2% (inactive)	89.9% (inactive)	67.4% (inactive)	102% (inactive)	97.1% (inactive)
Clc1ccc2c(c1)N(c1ncnc3ccc(-c4cnc5[nH]ccc5c4)cc13)CC2	14.4% (inactive)	3.75% (active)	3.69% (active)	38.3% (inactive)	41.3% (inactive)	28.2% (inactive)	32.7% (inactive)	29.3% (inactive)	13.4% (inactive)	36% (inactive)
O=C1/C(=C/c2cn(-c3ccccc3)nc2-c2ccccc2)SC(=S)N1c1ccc(Cl)cc1	73% (inactive)	99.1% (inactive)	90.4% (inactive)	71.9% (inactive)	57.2% (inactive)	56.8% (inactive)	78.5% (inactive)	57.5% (inactive)	63.3% (inactive)	73.5% (inactive)
COC1/C=C/OC2(C)Oc3c(C)c(O)c4c(O)c(c(C=NOC(c5ccccc5)c5ccccc5)c(O)c4c3C2=O)NC(=O)/C(C)=C/C=C/C(C)C(O)C(C)C(O)C(C)C(OC(C)=O)C1C (stereo not given)	13.2% (inactive)	-12.1% (active)	17.2% (inactive)	30.8% (inactive)	10.4% (inactive)	9.81% (active)	6.07% (active)	-4.64% (active)	0.468% (active)	-7.28% (active)
N#Cc1cc(-c2ccnc(Nc3ccc(NC(=O)CCl)cc3)n2)ccc1N1CCCC1	-45.7% (active)	-56.9% (active)	-17.5% (active)	5.98% (active)	-33.1% (active)	8.3% (active)	-96% (active)	-71.3% (active)	-84.8% (active)	-52.4% (active)
NC(N)=NC(N)=NCCCc1ccco1	106% (inactive)	94.4% (inactive)	111% (inactive)	103% (inactive)	101% (inactive)	103% (inactive)	101% (inactive)	113% (inactive)	97.1% (inactive)	98.8% (inactive)
O=C(Nc1ncc(Cc2cccc(C(F)(F)F)c2)s1)c1ccc2c(c1)OCCO2	8.27% (active)	4.83% (active)	25.5% (inactive)	42.9% (inactive)	16.7% (inactive)	28.3% (inactive)	-21.5% (active)	39.9% (inactive)	40.8% (inactive)	73.1% (inactive)
O=[N+]([O-])c1ccc(S(=O)Cc2ccccc2)c([N+](=O)[O-])c1 (stereo not given)	6.6% (active) and -44.4% (active)	-67.6% (active) and -20.6% (active)	105% (inactive) and 50% (inactive)	92.8% (inactive) and 97.7% (inactive)	93.6% (inactive) and 91% (inactive)	93.9% (inactive) and 82.8% (inactive)	88% (inactive) and 75.9% (inactive)	54.6% (inactive) and 82.2% (inactive)	-75.4% (active) and -31.4% (active)	89.4% (inactive) and 23% (inactive)
CCOC(=O)n1cc(-c2nonc2-c2cn(C)c3ccc(OC)cc23)c2cc(F)ccc21	69.2% (inactive)	71.1% (inactive)	70.2% (inactive)	76.1% (inactive)	83.1% (inactive)	65% (inactive)	92% (inactive)	52.6% (inactive)	72.2% (inactive)	99.6% (inactive)
O=C1c2cc3c(cc2-c2c1c1ccc(Cl)cc1c(=O)n2CCCn1ccnc1)OCO3	7.3% (active)	-62.9% (active)	0.456% (active)	17.3% (inactive)	-33.1% (active)	19.9% (inactive)	-93% (active)	-57.7% (active)	-76.8% (active)	15.5% (inactive)
CC(=O)c1c(C)nc(SCC(=O)Nc2ccc(Cl)cc2)n1-c1ccc(Cl)cc1	84.6% (inactive)	83% (inactive)	73.1% (inactive)	93.7% (inactive)	89.8% (inactive)	71.8% (inactive)	81.9% (inactive)	69.7% (inactive)	93.1% (inactive)	104% (inactive)
Nc1nc(CSc2n[nH]c(N)n2)nc(Nc2ccccc2)n1	94.2% (inactive)	106% (inactive)	82.2% (inactive)	101% (inactive)	99.9% (inactive)	101% (inactive)	101% (inactive)	91.9% (inactive)	98.3% (inactive)	100% (inactive)
C=CCN1C=CC(=O)[C@H](O[Si](C)(C)C(C)(C)C)[C@@H]1/C=C/c1ccccc1	-70.7% [100 µM] (active)	-73% [100 µM] (active)	-87.9% [100 µM] (active)	-92% [100 µM] (active)	-39.6% [100 µM] (active)	-76.2% [100 µM] (active)	-84.9% [100 µM] (active)	-78.2% [100 µM] (active)	-43.9% [100 µM] (active)	-68.2% [100 µM] (active)
Fc1ccc(NC(c2ccc(F)cc2)C2CCN(CCCCc3ccccc3)CC2)cc1 (stereo not given)	29.3% (inactive)	3.89% (active)	63.4% (inactive)	50% (inactive)	16.6% (inactive)	35% (inactive)	-3.5% (active)	26% (inactive)	11.3% (inactive)	60.1% (inactive)
O=C1C(N2CCOCC2)=C(I)C(=O)c2ncccc21	67.1% (inactive)	102% (inactive)	66.3% (inactive)	73% (inactive)	61.9% (inactive)	79.4% (inactive)	89.4% (inactive)	69.5% (inactive)	43.4% (inactive)	96.6% (inactive)
O=C(NCCCN1CCCCC1)c1ccc(-c2nc3ccc4[nH]ncc4c3c3c2CCCC3)cc1	58.4% (inactive)	50.7% (inactive)	17.6% (inactive)	78.2% (inactive)	66.7% (inactive)	29% (inactive)	76.2% (inactive)	62.6% (inactive)	48.3% (inactive)	72.2% (inactive)
Nc1n[nH]c2cccc(C#Cc3cccc(NC(=O)c4ccc(N5CCOCC5)c(C(F)(F)F)c4)c3)c12	8.44% (active)	3.29% (active)	-25.6% (active)	26.1% (inactive)	16.6% (inactive)	1.76% (active)	23.4% (inactive)	-5.9% (active)	-96.9% (active)	8.55% (active)
CCN1C(=O)/C(=c2\sc3n(c2=O)C2C(NN=3)N(CC)C(=O)N2CC)c2ccccc21 (stereo not given)	19.3% (inactive)	13% (inactive)	5.72% (active)	42% (inactive)	32.3% (inactive)	26.3% (inactive)	12.7% (inactive)	32.9% (inactive)	33% (inactive)	54.2% (inactive)
Cc1ccc(/C=C/c2c(C(=O)/C=C/c3ccccc3)c(C)nc3ccccc23)cc1	-24.6% (active)	0.173% (active)	29% (inactive)	15.7% (inactive)	-5.93% (active)	31.3% (inactive)	32.3% (inactive)	29.2% (inactive)	-79.4% (active)	24.3% (inactive)
Cc1cc(N2CCCCC2)nc(NCc2cc(Nc3ccnc4cc(Cl)ccc34)ccc2F)n1	-55.1% (active)	-58.4% (active)	-37.1% (active)	40.9% (inactive)	-90.9% (active)	17.4% (inactive)	-96.3% (active)	-80.7% (active)	-79.2% (active)	-73.8% (active)
CCOc1ccc(N2C(N)=NC(N)=NC2(C)C)cc1	99.9% (inactive)	2.75% (active) and 87.4% (inactive)	-3.85% (active) and 82.7% (inactive)	40.3% (inactive) and 98.2% (inactive)	20% (inactive) and 68.6% (inactive)	16% (inactive) and 39.3% (inactive)	4.48% (active) and 102% (inactive)	41.4% (inactive) and 95.4% (inactive)	36.7% (inactive) and 90.1% (inactive)	31.2% (inactive) and 113% (inactive)
CN(Cc1ccccc1)c1nc(Cl)c(C2CC(c3ccc4c(c3)OCO4)=NN2c2cc(Cl)cc(Cl)c2)s1 (stereo not given)	98.7% (inactive)	97.8% (inactive)	78.5% (inactive)	106% (inactive)	98.1% (inactive)	93.5% (inactive)	97.4% (inactive)	96.6% (inactive)	96.6% (inactive)	99% (inactive)
